In PubChem BioAssay (EPA / NIEHS):
Inconclusive results are not listed. Some structures have more than one record in an assay (separate samples or runs), and their calls can disagree. Calls of active or inactive are those of the source. How the source made its calls: active means hit-call score of the fitted dose curve at least 0.9, where 1 is the maximum; inconclusive means response in the unintended direction; inactive means score below 0.9.

Experiment: Tanguay_ZF_120hpf_BRAI_legacy: (Legacy) Oregon State University Tanguay Lab 120 Hour Post-fertilization zebrafish Assay for Brain Malformation (AID 2283641)
Experimental: Tanguay_ZF_120hpf_legacy is a whole embryo, multiplexed endpoint assay using zebrafish larvae exposed for 120 hours post fertilization on a 96-well plate.Tanguay_ZF_120hpf_BRAI_legacy is one of one assay component(s) measured or calculated from the Tanguay_ZF_120hpf_legacy assay. It is designed to make measurements of zebrafish development as detected with brightfield microscopy of developing zebrafish embryos.Data from the assay component Tanguay_ZF_120hpf_BRAI_legacy was analyzed into 1 assay endpoints. This assay endpoint, Tanguay_ZF_120hpf_BRAI_legacy, was analyzed in the positive analysis fitting direction relative to DMSO as the negative control and baseline of activity. Using a type of morphology reporter, gain-of-signal activity can be used to understand changes in developmentals as they relate to the whole embryo. To generalize the intended target to other relatable targets, this assay endpoint is annotated to the zebrafish development intended target family, where the subfamily is brain morphogenesis.
Zebrafish husbandry: Tropical 5D wild-type adult zebrafish were housed in at an approximate density of 1000 per 100 gallon tank at the Sinnhuber Aquatic Research Laboratory, Oregon State University, Corvallis, OR. Each tank was kept at standard laboratory conditions of 28C on a 14-h light/10-h dark photoperiod in fish water consisting of reverse osmosis water supplemented with a commercially available salt (Instant Ocean). Spawning funnels were placed into the tanks the night prior, and embryos were collected and staged. […] Ten microliters of each row of dilution plate 2 was added to 2 exposure plates. The final DMSO concentration used was 0.64% (vol/vol). Thirty-two embryos were also exposed to 5uM trimethyltin chloride (positive control). Plates were sealed to prevent evaporation and foil covered to reduce light exposure and kept in a 28C incubator. Embryos were statically exposed until 120 hpf. At 24 hpf, embryos were assessed for photomotor response using a custom photomotor response analysis tool (PRAT) and for developmental toxicity endpoints (MO24: mortality at 24 hpf, DP: developmental progression, SM: spontaneous movement, and NC: notochord distortion). At 120 hpf, locomotor activity was measured using Viewpoint Zebralab and assessed for 18 endpoints. Zebrafish acquisition and analysis program (ZAAP), a custom program designed to inventory, acquire, and manage zebrafish data, was used to collect developmental endpoints as either present or absent (i.e., binary responses were recorded). If mortality occurred for an embryo (at either 24 or 120 hpf), the non-mortality endpoints were not measured.

SMILES | outcome | AC50
C[C@@H]1C[C@@H]([C@H](O)CC2CC(=O)NC(=O)C2)C(=O)[C@@H](C)C1 | inactive | 
CCOP(=S)(OCC)Oc1nc(Cl)c(Cl)cc1Cl | inactive | 
O=C(O)C(F)(F)C(F)(F)C(F)(F)C(F)(F)C(F)(F)C(F)(F)C(F)(F)C(F)(F)C(F)(F)C(F)(F)F | inactive | 
CCCCCCCCc1ccc(O)cc1 | inactive | 
O=C(O)C(F)(F)C(F)(F)C(F)(F)C(F)(F)C(F)(F)C(F)(F)F | inactive | 
CC(=O)[O][Hg][c]1ccccc1 | inactive | 
Cc1ccccc1N | inactive | 
C=CC(=O)OCCCCCC(C)C | inactive | 
O=c1[nH]c(=O)[nH]c(=O)[nH]1 | inactive | 
O=C(Nc1ccc2[nH]ccc2c1)c1cc2cc(F)ccc2n1Cc1cccc(F)c1 | inactive | 
CCOP(=S)(OCC)SCSP(=S)(OCC)OCC | inactive | 
CCC(C)(C)c1ccc(O)c(C(C)(C)CC)c1 | inactive | 
C=C(C)C(=O)[O][Sn]([CH2]CCC)([CH2]CCC)[CH2]CCC | inactive | 
O=C1C2(Cl)C3(Cl)C4(Cl)C(Cl)(Cl)C5(Cl)C3(Cl)C1(Cl)C5(Cl)C24Cl (stereo not given) | inactive | 
COc1cc(-c2ccc(N)c(OC)c2)ccc1N | inactive | 77.2 µM (active)
CCC(=O)C(CC(C)N(C)C)(c1ccccc1)c1ccccc1 (stereo not given) | inactive | 
CC(C)(c1ccccc1)c1ccc(O)c(C(C)(C)c2ccccc2)c1 | inactive | 
ClC1(Cl)C2(Cl)C3(Cl)C4(Cl)C(Cl)(Cl)C5(Cl)C3(Cl)C1(Cl)C5(Cl)C24Cl (stereo not given) | inactive | 
C[C@]12CCC(=O)C[C@@H]1CC[C@@H]1[C@@H]2CC[C@]2(C)[C@@H](O)CC[C@@H]12 | inactive | 
CCN1CCC2(CC1)COc1cc3c(cc12)N(C(=O)c1ccc(-c2ccc(-c4nnc(C)o4)cc2C)cc1)CC3 | inactive | 
Cn1sc(Cl)cc1=O | inactive | 
NC(=O)O | inactive | 
Oc1cccc2cccnc12 | inactive | 
CC(C)(C)c1cc(O)ccc1O | inactive | 
ClCC(Cl)CCl | inactive | 
CC12CC1(C)C(=O)N(c1cc(Cl)cc(Cl)c1)C2=O (stereo not given) | inactive | 
O=[N+]([O-])c1ccc(O)c([N+](=O)[O-])c1 | inactive | 
CN(C)N=O | inactive | 
O=C(O)C(Cl)(Cl)Cl | inactive | 
